Hits are enriched below; roughly 6.5% of the tested compounds scored in any of these assays.
NADH enzymes: inhibitors of enzymes used to reach an NAD/NADH endpoint | 0.02% of 65,000 active | IC50, µM (top dose mostly 10 µM), for inactives: at the top dose inhibition | coupled PK/LDH NADH assays, four targets;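 active means single-dose screening hits from any of four coupled enzyme assays that gave an IC50 when retested across doses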;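 further: the DPM-DC format reads NADH fluorescence rather than 340 nm absorbance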
MK inhibit: S. pneumoniae mevalonate kinase inhibition; inhibition, % at 10 µM; purified MK, PK/LDH-coupled NADH absorbance 340 nm; 0.48% of 65,000 active;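 active means ranked among the strongest by inhibition in the single 10 µM screen, a fixed top-ranked set picked for dose follow-up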
A340 absorber: absorbance at 340 nm; compound absorbance at 340 nm, fold over control; fold change at 10 µM; 65,000 tested, under 10 active; AID 708;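 active means at 10 µM dose, initial 340 nm absorbance at least 2 fold that of control wells; inactive means change under 2 fold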;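 further: initial absorbance extrapolated from kinetic A340 decline of NADH oxidation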
PMK inhibit: S. pneumoniae PMK inhibition | purified PMK, PK/LDH-coupled NADH absorbance 340 nm | AID 539 | 0.49% of 65,000 active | inhibition, % at 10 µM;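 active means top-ranked compounds by inhibition in the single 10 µM screen, taking a fixed number of the strongest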;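 further: 0% = full reaction with DMSO carrier and 100% = background rate without enzyme reaction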
Fluor 339 460: intrinsic fluorescence of library compounds, ex339/em460 – biochemical, MLSMR library, data from DPM-DC assay, artefact control, profiling panel; compound autofluorescence, ex339/em460 nm, NADH buffer; active compounds read high; 1 = no-compound wells, NADH background; fluorescence fold increase at 10 µM; 5.5% of 65,000 active;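 active means at 10 µM, mean starting fluorescence two-fold or more over control wells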;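 further: signal is the first read of a kinetic run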
Spn DPM-DC inh: S. pneumoniae DPM-DC inhibition; calls only at 10 µM; 0.49% of 65,000 active; purified DPM-DC, PK/LDH coupled NADH fluorescence;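 active means the 320 compounds with the highest percent inhibition in the single-dose primary screen, excluding strongly autofluorescent ones, cut at about 32% in these data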;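 further: kinetic rate of NADH fluorescence loss reporting ADP formed by the decarboxylase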
The depositor's hits bear a star; i = inactive; x = not tested or not shown; + = active, no number.

SMILES	NADH enzymes	MK inhibit	A340 absorber	PMK inhibit	Fluor 339 460	Spn DPM-DC inh
O=C(CCCN1C(=O)c2cccnc2C1=O)N1CC(=O)N(CCc2ccccc2)C(=O)C1	7%	7	0.97	13	1	i
CCN(CC)CCCN(Cc1cc2cc3c(cc2[nH]c1=O)OCCO3)C(=O)Nc1ccc(F)cc1	11%	x	1.1	6	3.2*	i
O=S(=O)(NCCSc1ccccc1)c1cccs1	9%	2	1	0	1.1	i
CCOC(=O)c1[nH]c2cc3c(cc2c1NC(=O)CN1CC(C)CC(C)C1)OCO3 (centres undefined)	4%	4	1.1	4	2.4*	x
c1ccc(CSc2nnc3c(n2)OC(c2ccco2)Nc2ccccc2-3)cc1 (centres undefined)	2%	0	1.1	0	0.96	i
Cc1cc(N2CCCN(C)CC2)nc2cc(Cl)ccc12	1%	0	1.1	1	1.6	i
COc1ccccc1OC(=O)c1ccc(SC)cc1OC	4%	0	0.98	5	1	i
COc1ccc(C(=O)Nc2cccc(C)c2)cc1	0%	0	1.1	0	1.1	i
COc1ccc2cc(CN(C(=O)Nc3ccccc3)C3CCCC3)c(=O)[nH]c2c1	7%	5	1.1	16	1.1	i
COc1cc2[nH]c3c(=O)n(CCN4CCCCC4)cnc3c2cc1OC	10%	11	1.1	9	3.6*	x
Nc1nc2ccccc2nc1N	4%	6	1.1	1	2.1*	i
CC(C)(C)n1nnnc1C(c1cc2cc3c(cc2[nH]c1=O)OCCO3)N1CCSCC1 (centres undefined)	0%	0	1.1	0	3.3*	x
O=c1cc(-c2ccccc2)[nH]n1-c1nc2ccccc2s1	6%	3	1.1	16	1.1	i
CC(C)CC(=O)N1CCN(Cc2cccc(F)c2)CC1	24%	59*	1.1	14	1.1	i
COc1cc(OC)nc(NC(=O)NS(=O)(=O)c2ccc(OC(F)(F)F)cc2)n1	12%	0	0.99	25*	1.1	i
Cc1cc(N(C)C)c(C#N)c(N2CCOCC2)n1	5%	11	1	3	1.1	i
Nc1ccccc1-c1nc2ccccc2[nH]1	7%	7	1.1	7	3.8*	x
CCCCn1nnc(NC(=O)c2ccc(-c3ccccc3)cc2)n1	3%	4	1.1	6	1.1	i
c1csc(-c2csc3nc(CN4CCOCC4)nc(NCc4ccc5c(c4)OCO5)c23)c1	6%	2	1	14	0.96	i
Cc1ccc(CNc2ccc3c(c2)OCO3)c(C)c1	0%	0	1.1	0	1.2	i
O=C1CCCC2=C1C(c1ccco1)Nc1ccc3ccccc3c12 (centres undefined)	7%	8	1	6	2.2*	x
Cc1noc(C)c1S(=O)(=O)N1CCC(C(=O)N2CCC(N3CCCCC3)CC2)CC1	2%	2	1.1	3	1	i
O=C1c2ccccc2NC2CCCCC12 (centres undefined)	2%	7	1.1	0	1.1	i
Cc1c(C(=O)NCc2ccc3c(c2)OCO3)sc2nc(-c3ccc(F)cc3)cn12	3%	0	1	9	1.1	i
CCN(CC)C(=O)Oc1ccc2c(=O)c(-c3ccc(OC)cc3)c(C)oc2c1	6%	7	1	11	1.2	i
SMILES	NADH enzymes	MK inhibit	A340 absorber	PMK inhibit	Fluor 339 460	Spn DPM-DC inh
O=C(CN1CCN(c2ncccn2)CC1)NCCC1=CCCCC1	22%	49*	1.1	2	1.2	i
Cc1nc2ccccn2c1/C(O)=C1\C(=O)C(=O)N(CCCN(C)C)C1c1ccc(Cl)cc1 (centres undefined)	1%	1	1.1	2	1.1	i
COCCCn1c2nc3ccccc3nc2c2c(=O)n(CC3CCCO3)cnc21 (centres undefined)	7%	13	1.1	0	2.3*	x
Cc1ccc2cc(CCNC(=O)CC(C)C)c(=O)[nH]c2c1	8%	6	1.1	8	1.2	i
Cc1cccc(S(=O)(=O)c2c(N)n(Cc3ccco3)c3nc4ccccc4nc23)c1	3%	5	1.1	0	3.9*	x
CCOc1nc(Nc2ccc(-c3nc4ccccc4o3)cc2)nc(N2CCOCC2)n1	4%	0	1.1	8	4.8*	x
CN1c2cccc3cccc(c23)N(C)C1(C)C	9%	0	1.1	18	3.7*	x
CC(=O)Nc1ccc2nc(-c3cccnc3)[nH]c2c1	4%	8	1.1	0	1.3	i
O=C(Nn1cnnc1)c1cc2cc(Br)ccc2oc1=O	9%	9	1.1	9	1.2	i
CCC(C)NC(=O)CSc1nc2ccc(N3CCOCC3)cc2c(=O)n1CCc1ccccc1 (centres undefined)	10%	10	0.99	11	2.3*	i
CC(C)(Oc1ccc(Cl)cc1)C(=O)Nc1ccc2oc(-c3ccncc3)nc2c1	4%	5	1.1	3	3.4*	x
CCCc1c(C)c2ccc(OCC(C)=O)cc2oc1=O	6%	6	1.1	6	5.1*	x
O=C(COc1ccc(S(=O)(=O)NC2CCCCC2)cc1)NCc1ccccn1	5%	10	1	6	1	i
Cc1cc(C)c2c(n1)nn1c(N3CCN(Cc4ccccc4)CC3)cc(C)nc21	8%	8	1	7	3.9*	x
CC(C)CC1N=C2c3ccccc3N=C(SCc3cc(=O)n4ccccc4n3)N2C1=O (centres undefined)	8%	14	1.2	10	1.4	i
CSc1ccc(/C=N/n2nnnc2N)cc1	10%	12	1.2	7	5*	x
COc1ccc(OC)c(C(C)NC(=O)c2ccco2)c1 (centres undefined)	4%	5	1	7	1.1	i
CCCCn1c(SCC(=O)Nc2cc(C)on2)nc2ccccc2c1=O	4%	0	1	11	1.3	i
COc1ccc(-n2nc3cc(C)c(NC(=O)CC(C)C)cc3n2)cc1	6%	5	1.1	7	2.1*	x
CCc1nc(NC(C)C)c2oc3ccccc3c2n1	5%	15	1	0	1.1	i
CCN(CC)C(=O)CSc1nc(C)cc(-c2cccs2)c1C#N	10%	11	1.1	8	1.1	i
COc1ccccc1NC(=O)c1oc2ccccc2c1NC(=O)c1ccco1	9%	10	1	7	5*	x
CCOC(=O)CSC1=Nc2ccccc2C2=NC(CC(=O)NCc3cccs3)C(=O)N12 (centres undefined)	3%	6	1	9	1.2	i
O=C(NCc1ccc2c(c1)OCO2)c1cc2n(n1)C(C(F)(F)F)CC(c1ccc3c(c1)OCO3)N2 (centres undefined)	4%	0	0.96	25*	1	i
C=CCn1c(SCc2c(F)cccc2Cl)nnc1-c1ccco1	7%	6	0.99	14	1.1	i
CCOc1ccccc1C(=O)N(C)Cc1cc2cc(OC)ccc2[nH]c1=O	9%	9	1.1	1	2.7*	i
